Common to all, as to assay: PBM; 200 nM protein, PBS
Common to all, as to conditions: dsDNA, one strand shown

Experiment [1] has as its target HESX1 (Homo sapiens, UniProt Q9UBX0 95-180, R165K).
Experiment [2] concerns the target SHOX (Homo sapiens, UniProt O15266 103-189).
The target in a further experiment is ALX4 (Homo sapiens, UniProt Q9H161 200-286, Q225E).
The target of experiment [3] is HESX1 (Homo sapiens, UniProt Q9UBX0 95-180).
A further experiment addresses MSX2 (Homo sapiens, UniProt P35548 130-214, R199I).
Experiment [4] deals with ALX1 (Homo sapiens, UniProt Q15699 118-204, L144V).
For experiment [5], the target named is ALX3 (Homo sapiens, UniProt O95076 139-225, N203Q).
Experiment [6] concerns the target SHOX (Homo sapiens, UniProt O15266 103-189, R173C).
The target of experiment [7] is ALX1 (Homo sapiens, UniProt Q15699 118-204, L144R).
For experiment [8], the target named is ALX3 (Homo sapiens, UniProt O95076 139-225).
Experiment [9] has as its target PROP1 (Homo sapiens, UniProt O75360 56-141).
Experiment [10] deals with HESX1 (Homo sapiens, UniProt Q9UBX0 95-180, R109Q).
For experiment [11], the target named is PROP1 (Homo sapiens, UniProt O75360 56-141, R99H).
Experiment [12] concerns the target ALX3 (Homo sapiens, UniProt O95076 139-225, L168Q).
For experiment [13], the target named is HESX1 (Homo sapiens, UniProt Q9UBX0 95-180, P111T).
Experiment [14] concerns the target ALX3 (Homo sapiens, UniProt O95076 139-225, L168V).
Experiment [15] addresses PROP1 (Homo sapiens, UniProt O75360 56-141, F88S).
In experiment [16] the target is HESX1 (Homo sapiens, UniProt Q9UBX0 95-180, F115L).
In experiment [17] the target is ALX1 (Homo sapiens, UniProt Q15699 118-204).
For experiment [18], the target named is ALX3 (Homo sapiens, UniProt O95076 139-225, N203S).
ALX3 (Homo sapiens, UniProt O95076 139-225, N203S), sequence (O95076 139-225 N203S): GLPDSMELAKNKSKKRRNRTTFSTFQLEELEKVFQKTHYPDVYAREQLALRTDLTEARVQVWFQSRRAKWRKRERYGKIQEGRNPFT

ALX1 (Homo sapiens, UniProt Q15699 118-204, L144V), sequence (Q15699 118-204 L144V): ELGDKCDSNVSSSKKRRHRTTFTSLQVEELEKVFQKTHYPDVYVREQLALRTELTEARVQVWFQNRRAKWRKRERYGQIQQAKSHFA
ALX4, sequence (Q9H161 200-286 Q225E): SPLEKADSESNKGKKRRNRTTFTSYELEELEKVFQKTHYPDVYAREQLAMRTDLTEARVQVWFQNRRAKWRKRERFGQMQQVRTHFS
ALX3 (Homo sapiens, UniProt O95076 139-225), sequence (O95076 139-225): as the sequence (O95076 139-225 N203S) above, with S65N counted along it
ALX1 (Homo sapiens, UniProt Q15699 118-204, L144R), sequence (Q15699 118-204 L144R): as the sequence (Q15699 118-204 L144V) above, with V27R counted along it
HESX1 (Homo sapiens, UniProt Q9UBX0 95-180, R165K), sequence (Q9UBX0 95-180 R165K): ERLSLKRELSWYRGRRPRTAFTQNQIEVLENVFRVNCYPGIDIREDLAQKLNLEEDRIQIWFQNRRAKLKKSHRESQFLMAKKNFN
PROP1 (Homo sapiens, UniProt O75360 56-141), sequence (O75360 56-141): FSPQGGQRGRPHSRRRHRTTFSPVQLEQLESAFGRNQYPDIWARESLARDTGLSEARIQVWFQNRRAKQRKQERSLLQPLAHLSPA
MSX2, sequence (P35548 130-214 R199I): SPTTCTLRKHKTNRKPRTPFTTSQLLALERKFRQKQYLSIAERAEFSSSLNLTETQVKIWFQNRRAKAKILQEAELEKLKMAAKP
HESX1 (Homo sapiens, UniProt Q9UBX0 95-180, F115L), sequence (Q9UBX0 95-180 F115L): as the sequence (Q9UBX0 95-180 R165K) above, with F21L, K71R counted along it
ALX3 (Homo sapiens, UniProt O95076 139-225, N203Q), sequence (O95076 139-225 N203Q): as the sequence (O95076 139-225 N203S) above, with S65Q counted along it
ALX3 (Homo sapiens, UniProt O95076 139-225, L168V), sequence (O95076 139-225 L168V): as the sequence (O95076 139-225 N203S) above, with L30V, S65N counted along it
ALX1 (Homo sapiens, UniProt Q15699 118-204), sequence (Q15699 118-204): as the sequence (Q15699 118-204 L144V) above, with V27L counted along it
SHOX (Homo sapiens, UniProt O15266 103-189, R173C), sequence (O15266 103-189 R173C): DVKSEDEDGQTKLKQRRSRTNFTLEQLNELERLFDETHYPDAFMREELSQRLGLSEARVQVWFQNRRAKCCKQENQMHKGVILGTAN
SHOX (Homo sapiens, UniProt O15266 103-189), sequence (O15266 103-189): as the sequence (O15266 103-189 R173C) above, with C71R counted along it
PROP1 (Homo sapiens, UniProt O75360 56-141, F88S), sequence (O75360 56-141 F88S): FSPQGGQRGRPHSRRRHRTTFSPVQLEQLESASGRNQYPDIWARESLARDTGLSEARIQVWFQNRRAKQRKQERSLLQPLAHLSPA
HESX1 (Homo sapiens, UniProt Q9UBX0 95-180, P111T), sequence (Q9UBX0 95-180 P111T): as the sequence (Q9UBX0 95-180 R165K) above, with P17T, K71R counted along it
HESX1 (Homo sapiens, UniProt Q9UBX0 95-180, R109Q), sequence (Q9UBX0 95-180 R109Q): as the sequence (Q9UBX0 95-180 R165K) above, with R15Q, K71R counted along it
ALX3 (Homo sapiens, UniProt O95076 139-225, L168Q), sequence (O95076 139-225 L168Q): as the sequence (O95076 139-225 N203S) above, with L30Q, S65N counted along it
PROP1 (Homo sapiens, UniProt O75360 56-141, R99H), sequence (O75360 56-141 R99H): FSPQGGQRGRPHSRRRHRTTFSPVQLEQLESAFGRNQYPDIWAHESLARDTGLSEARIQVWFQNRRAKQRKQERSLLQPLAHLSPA
HESX1 (Homo sapiens, UniProt Q9UBX0 95-180), sequence (Q9UBX0 95-180): as the sequence (Q9UBX0 95-180 R165K) above, with K71R counted along it

Regarding CAATTATC, the binding signal in the experiment with HESX1 [1] was 13 upbm affinity estimate (log intensity, higher = more binding, comparable within an allelic series); in the experiment with SHOX [2], 11.8 upbm affinity estimate (log intensity, higher = more binding, comparable within an allelic series); with ALX4, 13.2 upbm affinity estimate (log intensity, higher = more binding, comparable within an allelic series); with HESX1 [3], 13.1 upbm affinity estimate (log intensity, higher = more binding, comparable within an allelic series); with MSX2, 13 upbm affinity estimate (log intensity, higher = more binding, comparable within an allelic series); with ALX1 [4], 11.7 upbm affinity estimate (log intensity, higher = more binding, comparable within an allelic series). For the same sequence, the binding signal was 8.4 upbm affinity estimate (log intensity, higher = more binding, comparable within an allelic series) with ALX3 [5]; 9.58 upbm affinity estimate (log intensity, higher = more binding, comparable within an allelic series) in the experiment with SHOX [6]; 11.4 upbm affinity estimate (log intensity, higher = more binding, comparable within an allelic series) with ALX1 [7]; 12.5 upbm affinity estimate (log intensity, higher = more binding, comparable within an allelic series) with ALX3 [8]; 11.5 upbm affinity estimate (log intensity, higher = more binding, comparable within an allelic series) in the experiment with PROP1 [9]; 9.41 upbm affinity estimate (log intensity, higher = more binding, comparable within an allelic series) with HESX1 [10]. Further, the binding signal with PROP1 [11] was 11.7 upbm affinity estimate (log intensity, higher = more binding, comparable within an allelic series); in the experiment with ALX3 [12] it was 10.6 upbm affinity estimate (log intensity, higher = more binding, comparable within an allelic series); in the experiment with HESX1 [13], 11.4 upbm affinity estimate (log intensity, higher = more binding, comparable within an allelic series); with ALX3 [14], 10.1 upbm affinity estimate (log intensity, higher = more binding, comparable within an allelic series); with PROP1 [15], 7.73 upbm affinity estimate (log intensity, higher = more binding, comparable within an allelic series); with HESX1 [16] it was 8 upbm affinity estimate (log intensity, higher = more binding, comparable within an allelic series). The binding signal with ALX1 [17] is 12.3 upbm affinity estimate (log intensity, higher = more binding, comparable within an allelic series); in the experiment with ALX3 [18], 8.56 upbm affinity estimate (log intensity, higher = more binding, comparable within an allelic series).
Consider GTAATTGA, for which the binding signal with HESX1 [1] was 12.5 upbm affinity estimate (log intensity, higher = more binding, comparable within an allelic series); in the experiment with SHOX [2] it was 11.9 upbm affinity estimate (log intensity, higher = more binding, comparable within an allelic series); with ALX4, 12.8 upbm affinity estimate (log intensity, higher = more binding, comparable within an allelic series); in the experiment with HESX1 [3], 12.6 upbm affinity estimate (log intensity, higher = more binding, comparable within an allelic series); in the experiment with MSX2 it was 12.5 upbm affinity estimate (log intensity, higher = more binding, comparable within an allelic series); with ALX1 [4] it was 11.7 upbm affinity estimate (log intensity, higher = more binding, comparable within an allelic series). Further, the binding signal was 8.3 upbm affinity estimate (log intensity, higher = more binding, comparable within an allelic series) with ALX3 [5]; 9.41 upbm affinity estimate (log intensity, higher = more binding, comparable within an allelic series) in the experiment with SHOX [6]; 11.2 upbm affinity estimate (log intensity, higher = more binding, comparable within an allelic series) with ALX1 [7]; 12.4 upbm affinity estimate (log intensity, higher = more binding, comparable within an allelic series) in the experiment with ALX3 [8]; 11.3 upbm affinity estimate (log intensity, higher = more binding, comparable within an allelic series) with PROP1 [9]; 8.99 upbm affinity estimate (log intensity, higher = more binding, comparable within an allelic series) with HESX1 [10]. Further, the binding signal is 11.5 upbm affinity estimate (log intensity, higher = more binding, comparable within an allelic series) with PROP1 [11]; 10.4 upbm affinity estimate (log intensity, higher = more binding, comparable within an allelic series) in the experiment with ALX3 [12]; 11 upbm affinity estimate (log intensity, higher = more binding, comparable within an allelic series) in the experiment with HESX1 [13]; 9.76 upbm affinity estimate (log intensity, higher = more binding, comparable within an allelic series) with ALX3 [14]; 7.49 upbm affinity estimate (log intensity, higher = more binding, comparable within an allelic series) with PROP1 [15]; 7.6 upbm affinity estimate (log intensity, higher = more binding, comparable within an allelic series) with HESX1 [16]. The binding signal was 12.3 upbm affinity estimate (log intensity, higher = more binding, comparable within an allelic series) with ALX1 [17] and 8.44 upbm affinity estimate (log intensity, higher = more binding, comparable within an allelic series) with ALX3 [18].
As for CTAATTGA, the binding signal with HESX1 [1] was 13.2 upbm affinity estimate (log intensity, higher = more binding, comparable within an allelic series); with SHOX [2], 12.6 upbm affinity estimate (log intensity, higher = more binding, comparable within an allelic series); with ALX4 it was 13.5 upbm affinity estimate (log intensity, higher = more binding, comparable within an allelic series); in the experiment with HESX1 [3] it was 13.2 upbm affinity estimate (log intensity, higher = more binding, comparable within an allelic series); with MSX2, 12.8 upbm affinity estimate (log intensity, higher = more binding, comparable within an allelic series); with ALX1 [4] it was 11.9 upbm affinity estimate (log intensity, higher = more binding, comparable within an allelic series). The binding signal with ALX3 [5] is 8.21 upbm affinity estimate (log intensity, higher = more binding, comparable within an allelic series); with SHOX [6], 9.97 upbm affinity estimate (log intensity, higher = more binding, comparable within an allelic series); in the experiment with ALX1 [7] it was 11.5 upbm affinity estimate (log intensity, higher = more binding, comparable within an allelic series); in the experiment with ALX3 [8] it was 12.7 upbm affinity estimate (log intensity, higher = more binding, comparable within an allelic series); with PROP1 [9] it was 11.8 upbm affinity estimate (log intensity, higher = more binding, comparable within an allelic series); in the experiment with HESX1 [10], 9.83 upbm affinity estimate (log intensity, higher = more binding, comparable within an allelic series). The binding signal is 12.1 upbm affinity estimate (log intensity, higher = more binding, comparable within an allelic series) with PROP1 [11]; 10.8 upbm affinity estimate (log intensity, higher = more binding, comparable within an allelic series) with ALX3 [12]; 11.8 upbm affinity estimate (log intensity, higher = more binding, comparable within an allelic series) in the experiment with HESX1 [13]; 10.2 upbm affinity estimate (log intensity, higher = more binding, comparable within an allelic series) with ALX3 [14]; 7.7 upbm affinity estimate (log intensity, higher = more binding, comparable within an allelic series) in the experiment with PROP1 [15]; 7.77 upbm affinity estimate (log intensity, higher = more binding, comparable within an allelic series) in the experiment with HESX1 [16]. Further, the binding signal in the experiment with ALX1 [17] was 12.8 upbm affinity estimate (log intensity, higher = more binding, comparable within an allelic series); with ALX3 [18], 8.38 upbm affinity estimate (log intensity, higher = more binding, comparable within an allelic series).
Turning to CAATTATG, the binding signal with HESX1 [1] was 12.7 upbm affinity estimate (log intensity, higher = more binding, comparable within an allelic series); with SHOX [2], 12.1 upbm affinity estimate (log intensity, higher = more binding, comparable within an allelic series); with ALX4 it was 13.1 upbm affinity estimate (log intensity, higher = more binding, comparable within an allelic series); with HESX1 [3] it was 12.9 upbm affinity estimate (log intensity, higher = more binding, comparable within an allelic series); with MSX2, 12.8 upbm affinity estimate (log intensity, higher = more binding, comparable within an allelic series); with ALX1 [4], 11.7 upbm affinity estimate (log intensity, higher = more binding, comparable within an allelic series). Further, the binding signal was 8.45 upbm affinity estimate (log intensity, higher = more binding, comparable within an allelic series) with ALX3 [5]; 9.62 upbm affinity estimate (log intensity, higher = more binding, comparable within an allelic series) in the experiment with SHOX [6]; 11.4 upbm affinity estimate (log intensity, higher = more binding, comparable within an allelic series) with ALX1 [7]; 12.4 upbm affinity estimate (log intensity, higher = more binding, comparable within an allelic series) with ALX3 [8]; 11.5 upbm affinity estimate (log intensity, higher = more binding, comparable within an allelic series) with PROP1 [9]; 9.11 upbm affinity estimate (log intensity, higher = more binding, comparable within an allelic series) in the experiment with HESX1 [10]. Besides, the binding signal with PROP1 [11] is 11.5 upbm affinity estimate (log intensity, higher = more binding, comparable within an allelic series); with ALX3 [12], 10.5 upbm affinity estimate (log intensity, higher = more binding, comparable within an allelic series); with HESX1 [13], 11.2 upbm affinity estimate (log intensity, higher = more binding, comparable within an allelic series); with ALX3 [14] it was 9.96 upbm affinity estimate (log intensity, higher = more binding, comparable within an allelic series); with PROP1 [15] it was 7.66 upbm affinity estimate (log intensity, higher = more binding, comparable within an allelic series); with HESX1 [16] it was 7.82 upbm affinity estimate (log intensity, higher = more binding, comparable within an allelic series). Moreover, the binding signal in the experiment with ALX1 [17] is 12.3 upbm affinity estimate (log intensity, higher = more binding, comparable within an allelic series); with ALX3 [18], 8.59 upbm affinity estimate (log intensity, higher = more binding, comparable within an allelic series).

For the origin of these results see PMC11006913.
